# From ChEMBL document CHEMBL4513216, “Probing the Open Global Health Chemical Diversity Library for Multistage-Active Starting Points for Next-Generation Antimalarials” (ACS Infect Dis, 2020)
# In all, about 68,000 compounds went through this assay and about 2,700 (4%) showed an effect of 50% or more. For the sample, strong results were picked, then their nearest neighbours and some compounds at random.
# System: Plasmodium berghei
# Test: Screen against P. berghei liver stage (PbLuc), transformed with Luciferase, at 2uM
# Type: functional, HepG2
# Conditions: tested at 2 uM
row,SMILES,INHIBITION
1,CNC(=O)CNC1CC2(CCN(c3ncccn3)CC2)c2ccccc21 (stereo unspecified),70.75%
2,O=C(CCn1cncn1)N1C[C@@H]2CC[C@H]1CN(Cc1cccnc1)C2,44.37%
3,CCOC(=O)CNC(=O)NCc1cc(C)n(-c2ccccc2OC)c1C,7.91%
4,O=c1c(=CS(=O)(=O)Nc2ccc(Cl)cc2)[nH]c(=O)n2cccc12,50.52%
5,Cc1nc(N2CCCC(C)C2)nc2cc(S(C)(=O)=O)ccc12 (stereo unspecified),-24.78%
6,Cc1nc(C)n(CC2CCCN(Cc3noc(C)n3)C2)n1 (stereo unspecified),17.31%
7,O=C(c1cncs1)N1CCOCC(Cc2ccccn2)C1 (stereo unspecified),-11.3%
8,COCC(=O)N1CCC(c2cc(-c3ccc(OC)cc3)n[nH]2)C1 (stereo unspecified),-0.64%
9,Cc1ncsc1-c1nc(Cc2cccs2)nn1C1CCN(C)CC1,43.44%
10,c1ccc2oc(N3CCn4c(nnc4C4CC4)C3)nc2c1,-45.42%
11,Cc1c(Cl)cccc1S(=O)(=O)N1CCC2(CC1)OCCS2,-21.09%
12,CNC(=O)c1cccc(NC(=O)NC(C)CCc2cccn2C)c1C (stereo unspecified),-54.27%
13,CCC[C@@H]1CN(C(=O)c2c(F)ccc(C)c2Cl)C[C@H]1C(=O)O,2.3%
14,COc1cccc(CCC2CCCN(C(=O)c3ccccn3)C2)c1 (stereo unspecified),26.74%
15,CCC1CN(c2nnc(C)c(C)c2C#N)CCO1 (stereo unspecified),11.18%
16,CS(=O)(=O)CCCN1CCSCC1c1ccc(Cl)cc1 (stereo unspecified),62.51%
17,CC(C)CS(=O)(=O)N1C[C@@H]2C[C@H](C(=O)N3CCN(C)CC3)[C@H](C1)O2,-26.46%
18,COc1c(Cl)cccc1NCc1csc(NC(C)=O)n1,-49.16%
19,Cn1c(=O)c2c(n3ncnc13)NC(=O)CC2c1cccc(F)c1 (stereo unspecified),5.31%
20,CC(C)c1csc(NC(=O)NC2CCCN(c3cnn(C)c3)C2)n1 (stereo unspecified),-20.08%
21,Cn1ccnc1C(=O)N[C@@H]1CN(Cc2ccoc2)[C@@H]2CCCO[C@@H]21,26.76%
22,N#CCCn1cnc2c(F)cc(Br)cc2c1=O,-23.16%

row,SMILES,INHIBITION
1,CC(C)c1noc(C(C)N2CCN(Cc3nnc(C4CC4)o3)CC2)n1 (stereo unspecified),58.52%
2,Cc1cccc(CN2C[C@@H]3COC[C@]3(COCC(=O)N(C)C)C2)n1,27.52%
3,Cc1cccc(CN2Cc3[nH]nc(COCC4CC4)c3C2)n1,-4.06%
4,CC(=O)NC(C(=O)N(C)Cc1nnc2n1CCC2)C(C)C (stereo unspecified),-63.33%
5,CCN(CC)c1ncc(Cl)c(C(=O)NC2CC2)n1,26.8%
6,Cc1nc(C)n(C2CCCN(C(=O)c3ncoc3C(C)C)C2)n1 (stereo unspecified),-12.27%
7,CN(C)c1nc2c(c(N3CCC4(CCCNC4=O)C3)n1)CCCC2 (stereo unspecified),42.17%
8,CCCn1nccc1NC(=O)CN1CCCC1Cn1cc(C)cn1 (stereo unspecified),50.32%
9,Cc1ccc(OCCN2CCN(Cc3cnn(CCO)c3)CC2)cc1,-72.55%
10,Cc1nc(CCNC(=O)NC(C)Cn2cccn2)cs1 (stereo unspecified),38.76%
11,CCc1ccc(C(=O)NCCNc2ncccn2)cc1,56.02%
12,CCOc1ccc(C(=O)N(CCOC)Cc2c(C)nn(CC)c2C)o1,65.1%
13,COCc1nc(C(=O)N2CCCC2c2c(C)nn(C)c2C)cs1 (stereo unspecified),5.1%
14,O=C(C(CNCc1cccnc1)c1ccccc1)N1CCOCC1 (stereo unspecified),17.33%
15,COc1ccc(OCC(C)NS(C)(=O)=O)cc1 (stereo unspecified),37.05%
16,COCCNC(=O)C(C)n1nc(-c2ccc(C)o2)cc(N)c1=O (stereo unspecified),-21.09%
17,CNc1cc(C2CN(C(=O)c3cscn3)CCO2)nc(C)n1 (stereo unspecified),26.69%
18,CC(C)CNC(=O)c1cccc(CN2CCc3c(ncn3C)C2)c1,21.43%
19,Cc1nc2n(n1)CC(NCc1cnn(-c3ccccc3)n1)CC2 (stereo unspecified),24.88%
20,CC(=O)N1CCN(Cc2ccc(F)cc2)CC2(CC(=O)N(C)C2)C1 (stereo unspecified),44.68%
21,OCc1csc(N2CCCN(Cc3ccc(F)cc3)CC2)n1,36.28%
22,COC(=O)[C@H](C)NC(=O)c1cc(-c2cccc(Cl)c2)no1,11.28%

row,SMILES,INHIBITION
1,Cc1cccc(CN2C[C@@H]3COC[C@]3(CNC(=O)c3ccsc3)C2)n1,-26.88%
2,O=C(C1CC1)N1CCC2(COCc3cnc(N4CCOCC4)nc32)C1 (stereo unspecified),29.95%
3,CC(O)CNC(=O)NCc1cccnc1OC1CCCC1 (stereo unspecified),59.73%
4,CN(C)CCOCC1CN(Cc2cccc(F)c2)Cc2nccn2C1 (stereo unspecified),-0.23%
5,Cc1n[nH]c(C2CN(CC(=O)NCc3cccs3)CCO2)n1 (stereo unspecified),34.42%
6,O=C(Cn1cc(C(=O)O)ccc1=O)NCc1ccc(F)c(Cl)c1,11.14%
7,O=C(CCn1ncc2ccccc21)N1CCCC(Cc2cccnc2)C1 (stereo unspecified),20.44%
8,Cc1nn(C)c(C)c1-c1cnc(C2CCCN(S(C)(=O)=O)C2)cn1 (stereo unspecified),51.15%
9,C/C(=C\c1ccccc1)CN1CCCC(c2nnc3n2CCNCC3)C1 (stereo unspecified),36.51%
10,CN(C)C(=O)c1cccc(CN2CCOC(Cn3cccn3)C2)c1 (stereo unspecified),-21.39%
11,CN(C(=O)c1ccon1)[C@@H]1CCC[C@@H](Oc2ccccc2)[C@@H]1O,44.9%
12,Cn1cc(N2CCC(NC(=O)c3c(F)cccc3F)C2=O)cn1 (stereo unspecified),31.98%
13,Cc1ccc(S(=O)(=O)NC(C)C#N)cc1Br (stereo unspecified),-29.94%
14,COC[C@]1(O)CCN(Cc2ccc(N(C)C)nc2)CC1(C)C,32.21%
15,COc1ccc(C)cc1CN(CC(N)=O)C(C)C,11.51%
16,COc1ccc(OCCC(=O)N2CCCC2Cn2cccn2)cc1 (stereo unspecified),-28.79%
17,CC(=O)N[C@@H]1CN(Cc2ccccc2C#N)C[C@H]1c1ccc(C)cc1,28.19%
18,COCCCN1CC2(CCC1=O)CCN(Cc1cc(C(C)C)no1)CC2,50.86%
19,CCN(CC)C(=O)N1CCN(Cc2cnc(C)nc2)[C@H]2CS(=O)(=O)C[C@H]21,29.51%
20,O=C(NCC1CC1)C1CN(C(=O)c2cccnc2)CC12CCOCC2 (stereo unspecified),-1.37%
21,O=C([C@H]1CCCN1)N1CC2(CCNCC2)c2cc(Cl)ccc21,0.57%
22,CCCc1nc(CN2CCOC(Cn3cncn3)C2)no1 (stereo unspecified),37.52%

row,SMILES,INHIBITION
1,Cc1cccc(COC[C@@H]2CC[C@H]3[C@H](CCN3C(=O)CC3CC3)O2)n1,51.72%
2,Cn1ccnc1CN1CCN(CC(=O)NCC(F)(F)F)CC1,62.13%
3,Cc1cc(C)n(CC2CCCN2Cc2ncc(C(C)(C)C)o2)n1 (stereo unspecified),-11.91%
4,C=C(C)CN(CC)Cc1nc(C)no1,-12.44%
5,CN(Cc1noc(C2CC2)n1)C1CCCN(c2cccnn2)C1 (stereo unspecified),-13.24%
6,Cc1ccccc1-c1cncc(C2CCN(C3CCOCC3)CC2)n1,8.63%
7,Cc1cnn(CC2CCCN2c2ncnc3sccc23)c1 (stereo unspecified),37.87%
8,CCN(Cc1ccc2c(c1)OCO2)S(=O)(=O)N(C)C(C)C,41.99%
9,CCC(=O)c1cccc(S(=O)(=O)NC(C)C#N)c1 (stereo unspecified),31.51%
10,CC(C)Cn1cncc1CNC1CCSC1 (stereo unspecified),-18.33%
11,CCOc1cc(F)ccc1NC(=O)NCC(c1cnn(C)c1)N(C)C (stereo unspecified),-24.88%
12,Fc1ccc(-c2nnc(CN3CCOC(Cn4cncn4)C3)o2)cc1 (stereo unspecified),-77.99%
13,CCCNC(=O)C1(CC2CC(c3ccccc3OC)=NO2)CCOCC1 (stereo unspecified),51.57%
14,Cc1cc(C)n(C2CCCN(C(=O)c3ccn(C)c(=O)c3)C2)n1 (stereo unspecified),-42.24%
15,Cc1cccc(NC(=O)c2ccc(-n3cncn3)nn2)n1,55.73%
16,O=C(COc1ccc(Cl)cc1)N1CCOCC1c1ncon1 (stereo unspecified),-29.5%
17,O=C(O)CSc1nnc(-c2cn[nH]c2)n1-c1ccccc1C(F)(F)F,71.98%
18,COc1ccc(CCNC(=O)N2CCN(C)[C@@H]3CS(=O)(=O)C[C@@H]32)cc1,43.44%
19,COc1ccc(CCNC(=O)C2CCOC2)c(Cl)c1 (stereo unspecified),-7.69%
20,Cc1nc(C)c(C(=O)N2CCCC(n3ccnc3C)C2)s1 (stereo unspecified),45.49%
21,Cc1csc(N2CCN(C(=O)NCCNc3ncccn3)CC2)n1,-10.6%
22,Cn1ccc2c(ccn2CC(=O)Nc2ccc(Br)cc2)c1=O,0.5%

row,SMILES,INHIBITION
1,CC(C)c1nn(C)c(N(C)C)c1CNCc1ccc2c(c1)OCO2,-41.21%
2,CCc1nc(N2CCCN(c3ncccn3)CC2)c2cnn(C)c2n1,29.53%
3,Cc1nc(NC(=O)CN2CCc3c(nc(C(C)C)n3C)C2)sc1C,-1.14%
4,CC1CCN(C(=O)[C@@H]2C[C@H]3OCC[C@H]3N(Cc3ccoc3)C2)CC1,23.1%
5,Cn1cc(N2CC3(COCCN(Cc4nccs4)C3)OCC2=O)cn1 (stereo unspecified),6.8%
6,COc1cccc(CC(=O)N2CCc3ncnc(NCCO)c3CC2)c1,52.98%
7,CCc1n[nH]c(C2CN(C(=O)c3cc4c(s3)CCCC4)CCO2)n1 (stereo unspecified),20.28%
8,CCC(CC)(CCO)CNC(=O)c1ccon1,34.69%
9,O=C(Cn1cc(Cl)cn1)N1CCCC(c2cc3ccccc3cn2)C1 (stereo unspecified),36.98%
10,c1ccc(C(c2ccccc2)N2CCN(CCn3cncn3)CC2)cc1,35.54%
11,CC1(C(N)=O)CCCN(c2cnccn2)C1 (stereo unspecified),-4.8%
12,C1CCC(c2nnc3sc(C4CCOC4)nn23)C1 (stereo unspecified),4.12%
13,CC(C)c1noc(CNc2ccc(OC(F)F)cc2OC(F)F)n1,-70.61%
14,Clc1cccc(C[C@@H]2NCCC[C@@H]2Nc2ccccc2)c1,33.95%
15,CC(C)(C)CC(=O)N1C[C@@H]2C[C@@H]1CN2,74.88%
16,COc1cc(NCCNC(=O)c2ccc3[nH]ccc3c2)cc(OC)c1,57.75%
17,Cc1c(F)cccc1S(=O)(=O)N(C)CC(C)O (stereo unspecified),52.38%
18,CN(C)CC1CSCCCN1C(=O)c1ccc(-n2cccc2)cc1 (stereo unspecified),15.49%
